According to ChEMBL document CHEMBL1961873, “Compounds: GSK PKIS; Assays: Nanosyn kinase panel” (2012):

Tests used:
[1] = biological target: T1, 3-phosphoinositide-dependent protein kinase 1 (Homo sapiens) (UniProt O15530); conditions: at 0.1 µM;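 also: values are mean inhibition of PDK1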
T1 sequence (whole entry): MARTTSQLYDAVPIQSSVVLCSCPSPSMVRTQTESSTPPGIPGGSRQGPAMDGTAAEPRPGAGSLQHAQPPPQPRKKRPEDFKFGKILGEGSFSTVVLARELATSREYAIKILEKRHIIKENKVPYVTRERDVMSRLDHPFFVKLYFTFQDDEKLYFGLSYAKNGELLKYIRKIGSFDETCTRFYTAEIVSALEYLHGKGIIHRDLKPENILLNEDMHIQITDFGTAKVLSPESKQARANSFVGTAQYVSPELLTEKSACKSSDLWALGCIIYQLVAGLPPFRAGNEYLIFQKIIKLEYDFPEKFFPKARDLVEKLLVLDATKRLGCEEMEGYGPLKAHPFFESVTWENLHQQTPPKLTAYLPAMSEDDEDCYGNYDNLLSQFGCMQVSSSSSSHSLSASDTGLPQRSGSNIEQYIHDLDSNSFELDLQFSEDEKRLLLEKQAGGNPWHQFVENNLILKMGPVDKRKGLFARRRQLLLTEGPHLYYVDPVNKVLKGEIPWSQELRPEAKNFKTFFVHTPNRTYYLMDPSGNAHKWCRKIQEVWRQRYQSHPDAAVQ

[2] = biological target: cAMP-dependent protein kinase catalytic subunit alpha (Homo sapiens) (UniProt P17612); conditions: at 0.1 µM
[3] = biological target: cAMP-dependent protein kinase catalytic subunit alpha (Homo sapiens) (UniProt P17612); conditions: at 1 µM
[4] = biological target: Protein kinase C alpha type (Homo sapiens) (UniProt P17252); conditions: at 0.1 µM
[5] = biological target: Protein kinase C alpha type (Homo sapiens) (UniProt P17252); conditions: at 1 µM
[6] = biological target: Protein kinase C beta type (Homo sapiens) (UniProt P05771); conditions: at 0.1 µM
Sequence of Protein kinase C beta type (Homo sapiens) (P05771 2-671 limits assumed): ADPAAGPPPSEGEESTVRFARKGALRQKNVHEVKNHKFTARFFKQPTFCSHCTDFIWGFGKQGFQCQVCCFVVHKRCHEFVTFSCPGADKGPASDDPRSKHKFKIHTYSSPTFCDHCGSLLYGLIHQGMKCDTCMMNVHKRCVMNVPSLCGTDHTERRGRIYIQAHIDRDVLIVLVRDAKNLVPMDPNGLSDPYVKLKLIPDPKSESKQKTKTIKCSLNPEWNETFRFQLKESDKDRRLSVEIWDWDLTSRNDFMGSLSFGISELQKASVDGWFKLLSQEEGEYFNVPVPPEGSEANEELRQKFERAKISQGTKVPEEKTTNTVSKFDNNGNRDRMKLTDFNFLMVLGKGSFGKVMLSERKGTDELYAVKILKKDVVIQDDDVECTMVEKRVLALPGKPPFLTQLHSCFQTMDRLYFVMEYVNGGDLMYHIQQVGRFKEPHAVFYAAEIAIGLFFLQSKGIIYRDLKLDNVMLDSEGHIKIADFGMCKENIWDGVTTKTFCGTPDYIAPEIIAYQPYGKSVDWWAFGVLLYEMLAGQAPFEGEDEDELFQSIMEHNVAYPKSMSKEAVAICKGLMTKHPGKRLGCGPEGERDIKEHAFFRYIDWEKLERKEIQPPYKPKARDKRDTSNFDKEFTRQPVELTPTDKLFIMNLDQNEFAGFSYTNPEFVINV

[7] = biological target: Protein kinase C beta type (Homo sapiens) (UniProt P05771); conditions: at 1 µM
[8] = biological target: Protein kinase C eta type (Homo sapiens) (UniProt P24723); conditions: at 0.1 µM
Sequence of Protein kinase C eta type (Homo sapiens) (P24723 whole entry): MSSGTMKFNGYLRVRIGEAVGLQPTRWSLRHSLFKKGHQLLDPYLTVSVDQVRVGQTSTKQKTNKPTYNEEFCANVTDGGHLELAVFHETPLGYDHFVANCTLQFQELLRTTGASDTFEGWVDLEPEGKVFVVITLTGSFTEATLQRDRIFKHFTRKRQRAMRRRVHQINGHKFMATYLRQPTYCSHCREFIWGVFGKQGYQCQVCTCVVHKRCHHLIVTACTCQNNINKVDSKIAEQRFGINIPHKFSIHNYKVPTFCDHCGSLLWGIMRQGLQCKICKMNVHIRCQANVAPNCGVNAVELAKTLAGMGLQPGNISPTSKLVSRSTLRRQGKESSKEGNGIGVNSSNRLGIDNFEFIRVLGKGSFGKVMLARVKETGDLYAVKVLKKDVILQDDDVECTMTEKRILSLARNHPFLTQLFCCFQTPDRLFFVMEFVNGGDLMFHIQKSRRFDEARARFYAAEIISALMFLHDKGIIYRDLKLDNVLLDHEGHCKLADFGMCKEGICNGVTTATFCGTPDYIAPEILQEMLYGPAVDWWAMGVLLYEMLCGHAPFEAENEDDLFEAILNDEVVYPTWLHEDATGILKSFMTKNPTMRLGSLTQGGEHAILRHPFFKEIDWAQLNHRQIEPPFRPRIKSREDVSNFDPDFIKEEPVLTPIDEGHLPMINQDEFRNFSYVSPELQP

[9] = biological target: Protein kinase C eta type (Homo sapiens) (UniProt P24723); conditions: at 1 µM
[10] = biological target: Protein kinase C gamma type (Homo sapiens) (UniProt P05129); conditions: at 0.1 µM
[11] = biological target: Protein kinase C gamma type (Homo sapiens) (UniProt P05129); conditions: at 1 µM
[12] = biological target: T2, Protein kinase C iota type (Homo sapiens) (UniProt P41743); conditions: at 0.1 µM
T2 sequence (whole entry): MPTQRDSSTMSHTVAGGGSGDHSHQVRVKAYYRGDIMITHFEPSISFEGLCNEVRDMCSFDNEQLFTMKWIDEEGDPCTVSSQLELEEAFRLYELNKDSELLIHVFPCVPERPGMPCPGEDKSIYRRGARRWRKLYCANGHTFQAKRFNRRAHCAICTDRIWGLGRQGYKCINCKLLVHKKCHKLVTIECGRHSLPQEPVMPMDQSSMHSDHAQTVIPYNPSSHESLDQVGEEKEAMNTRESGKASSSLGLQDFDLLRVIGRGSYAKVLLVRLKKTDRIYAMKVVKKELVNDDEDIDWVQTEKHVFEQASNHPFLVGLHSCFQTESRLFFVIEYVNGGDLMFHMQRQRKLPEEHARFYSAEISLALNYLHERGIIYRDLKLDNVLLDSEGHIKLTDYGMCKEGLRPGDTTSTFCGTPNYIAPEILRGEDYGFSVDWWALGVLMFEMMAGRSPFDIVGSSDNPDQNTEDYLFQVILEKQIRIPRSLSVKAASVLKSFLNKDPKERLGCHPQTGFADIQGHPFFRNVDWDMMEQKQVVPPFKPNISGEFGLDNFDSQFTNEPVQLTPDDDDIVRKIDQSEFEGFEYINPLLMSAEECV

[13] = biological target: T2, Protein kinase C iota type (Homo sapiens); conditions: at 1 µM
[14] = biological target: Protein kinase C theta type (Homo sapiens) (UniProt Q04759); conditions: at 0.1 µM
Sequence of Protein kinase C theta type (Homo sapiens) (Q04759 whole entry, looked up): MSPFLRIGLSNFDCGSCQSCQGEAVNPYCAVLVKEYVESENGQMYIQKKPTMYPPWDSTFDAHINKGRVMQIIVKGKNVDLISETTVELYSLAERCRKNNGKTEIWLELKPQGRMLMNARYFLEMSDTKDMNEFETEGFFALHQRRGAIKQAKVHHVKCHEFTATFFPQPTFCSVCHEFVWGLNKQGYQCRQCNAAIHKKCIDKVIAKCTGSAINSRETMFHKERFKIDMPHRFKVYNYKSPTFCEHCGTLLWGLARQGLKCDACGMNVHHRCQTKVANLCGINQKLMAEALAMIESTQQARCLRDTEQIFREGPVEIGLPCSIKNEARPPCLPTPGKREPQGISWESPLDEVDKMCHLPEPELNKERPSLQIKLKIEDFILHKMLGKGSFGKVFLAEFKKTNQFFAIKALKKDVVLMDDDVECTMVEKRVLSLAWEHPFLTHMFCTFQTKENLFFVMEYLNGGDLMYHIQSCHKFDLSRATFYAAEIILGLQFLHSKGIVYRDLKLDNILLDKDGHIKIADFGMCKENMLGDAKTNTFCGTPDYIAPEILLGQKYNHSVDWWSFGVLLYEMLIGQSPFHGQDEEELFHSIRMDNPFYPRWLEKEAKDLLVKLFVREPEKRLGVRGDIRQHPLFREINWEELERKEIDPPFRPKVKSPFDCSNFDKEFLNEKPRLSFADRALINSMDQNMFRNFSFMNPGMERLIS

[15] = biological target: Protein kinase C theta type (Homo sapiens) (UniProt Q04759); conditions: at 1 µM
[16] = biological target: Protein kinase C beta type (Homo sapiens) (UniProt P05771); conditions: at 0.1 µM; remark: listed apart in the source
[17] = biological target: Protein kinase C beta type (Homo sapiens) (UniProt P05771); conditions: at 1 µM; remark: listed apart in the source
[18] = biological target: T3, Serine/threonine-protein kinase D1 (Homo sapiens) (UniProt Q15139); conditions: at 0.1 µM
T3 sequence (whole entry): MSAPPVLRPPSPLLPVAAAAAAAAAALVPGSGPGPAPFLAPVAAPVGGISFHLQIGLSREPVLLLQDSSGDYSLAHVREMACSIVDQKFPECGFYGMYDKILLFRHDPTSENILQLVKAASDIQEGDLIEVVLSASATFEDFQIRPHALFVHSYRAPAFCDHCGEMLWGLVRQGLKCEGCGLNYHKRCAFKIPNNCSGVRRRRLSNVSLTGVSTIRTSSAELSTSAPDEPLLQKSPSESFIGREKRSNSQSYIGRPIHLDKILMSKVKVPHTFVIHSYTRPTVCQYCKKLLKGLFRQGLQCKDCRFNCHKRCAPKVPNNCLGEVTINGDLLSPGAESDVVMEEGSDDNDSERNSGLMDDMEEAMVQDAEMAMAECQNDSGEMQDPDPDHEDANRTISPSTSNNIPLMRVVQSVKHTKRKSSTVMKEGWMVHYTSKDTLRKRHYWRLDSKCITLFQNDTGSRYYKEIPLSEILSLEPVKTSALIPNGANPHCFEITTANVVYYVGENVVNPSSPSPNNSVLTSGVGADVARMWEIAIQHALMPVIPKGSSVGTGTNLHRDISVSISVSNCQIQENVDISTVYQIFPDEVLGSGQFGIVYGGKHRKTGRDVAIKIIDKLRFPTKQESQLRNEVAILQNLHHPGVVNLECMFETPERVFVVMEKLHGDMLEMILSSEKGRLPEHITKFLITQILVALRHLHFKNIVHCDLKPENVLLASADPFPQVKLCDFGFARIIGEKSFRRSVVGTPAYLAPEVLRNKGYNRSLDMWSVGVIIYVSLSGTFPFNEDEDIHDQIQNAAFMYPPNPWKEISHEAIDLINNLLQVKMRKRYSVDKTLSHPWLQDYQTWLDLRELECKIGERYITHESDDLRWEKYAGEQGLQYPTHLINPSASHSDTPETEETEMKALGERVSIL

[19] = biological target: T3, Serine/threonine-protein kinase D1 (Homo sapiens); conditions: at 1 µM
[20] = biological target: T4, Serine/threonine-protein kinase D2 (Homo sapiens) (UniProt Q9BZL6); conditions: at 0.1 µM;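 also: reported percent inhibition values are means, part of the GSK PKIS kinase panel screen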
T4 sequence (whole entry): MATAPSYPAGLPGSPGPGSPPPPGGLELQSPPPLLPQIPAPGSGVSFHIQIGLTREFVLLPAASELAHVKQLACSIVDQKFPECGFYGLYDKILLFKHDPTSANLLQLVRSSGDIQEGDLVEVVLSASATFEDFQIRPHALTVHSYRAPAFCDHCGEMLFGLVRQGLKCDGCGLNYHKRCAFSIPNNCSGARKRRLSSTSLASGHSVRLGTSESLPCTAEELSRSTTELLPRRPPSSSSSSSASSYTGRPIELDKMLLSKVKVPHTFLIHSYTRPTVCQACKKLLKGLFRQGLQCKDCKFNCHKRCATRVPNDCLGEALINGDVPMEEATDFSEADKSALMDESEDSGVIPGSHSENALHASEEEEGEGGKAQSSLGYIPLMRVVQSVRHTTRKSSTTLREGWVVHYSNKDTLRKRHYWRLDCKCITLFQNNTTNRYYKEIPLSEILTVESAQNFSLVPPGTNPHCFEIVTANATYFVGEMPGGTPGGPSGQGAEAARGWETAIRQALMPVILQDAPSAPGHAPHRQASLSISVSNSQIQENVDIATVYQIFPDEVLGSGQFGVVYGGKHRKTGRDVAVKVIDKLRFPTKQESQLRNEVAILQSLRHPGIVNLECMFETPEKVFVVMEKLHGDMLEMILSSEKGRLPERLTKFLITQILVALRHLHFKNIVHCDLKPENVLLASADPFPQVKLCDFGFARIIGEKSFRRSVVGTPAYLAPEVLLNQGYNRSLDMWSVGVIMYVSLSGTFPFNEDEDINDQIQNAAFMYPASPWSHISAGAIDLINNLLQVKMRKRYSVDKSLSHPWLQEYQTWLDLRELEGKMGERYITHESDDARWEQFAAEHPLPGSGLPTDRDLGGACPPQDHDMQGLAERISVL

SMILES | inhibition [1] | inhibition [2] | inhibition [3] | inhibition [4] | inhibition [5] | inhibition [6] | inhibition [7] | inhibition [8] | inhibition [9] | inhibition [10] | inhibition [11] | inhibition [12] | inhibition [13] | inhibition [14] | inhibition [15] | inhibition [16] | inhibition [17] | inhibition [18] | inhibition [19] | inhibition [20]
NS(=O)(=O)c1ccc(N/N=C2\C(=O)Nc3ccc(C(=O)NCc4ccncc4)cc32)cc1 | 10.9% | 5.56% | 8.91% | 0.49% | 2.27% | -0.39% | 5.08% | 6.25% | 4.31% | 1.42% | 6.61% | -9.87% | 1.34% | 3.98% | 8.38% | 1.7% | 4.09% | 3.88% | 24.4% | 6.54%
CNC(=O)c1cncc(/C=C/c2ccccc2C)c1 | 2.42% | 4.12% | 3.53% | 0.63% | 1.68% | 1.31% | 5.47% | 4.83% | 5.78% | -2.58% | 4.82% | 0.25% | 1.08% | 2.42% | 5.04% | 0.51% | 3.14% | 3.24% | 5.01% | 3.71%
COc1ccc(Nc2ncc(-c3ccccc3)o2)cc1OC | 2.22% | 0.2% | 1.87% | 1.08% | 4.51% | -0.02% | 3.24% | 0.42% | -1.25% | 0.58% | 1.49% | -0.08% | 0.61% | -0.85% | -0.93% | -0.24% | 1.4% | 0.41% | 2.5% | 0.6%
CN(c1ccc(NC(=O)NCCN2CCOCC2)cc1)c1ccnc(Nc2ccc(CS(C)(=O)=O)cc2)n1 | 0.31% | 1.27% | 4.06% | -0.51% | -0.33% | 0.46% | 1.54% | 4.71% | 5.63% | 2.51% | 4.99% | 2.77% | 2.1% | 2.63% | 3.43% | 0.67% | -0.33% | 2.05% | 1.78% | 2%
O=C1Nc2ccccc2/C1=C1\CCc2cc(O)ccc21 | 15.1% | 2.16% | 4.57% | 1.24% | 2.87% | 0.69% | 1.16% | 2.22% | 3.7% | 2.96% | 2.98% | 2.01% | 4.09% | 2.42% | 4.05% | 1.94% | 1.69% | 5.09% | 18.2% | 6.34%
COc1ccc(-c2nn3ncccc3c2-c2ccnc(Nc3ccc(F)c(F)c3)n2)cc1 | 0.91% | 1.99% | 3.24% | 0.39% | 1.74% | 1.53% | 5.16% | 1.15% | 7.16% | 4.72% | 6.44% | 1.96% | 0.63% | 2.86% | 7.77% | 1.81% | 3.24% | 4.47% | 5.19% | 3.52%
N#Cc1cccc(Nc2ncc(-c3ccccc3)o2)c1 | 0.43% | 0.96% | 1.68% | -0.44% | 0.37% | 0.7% | 2.96% | 0.23% | 2% | -0.01% | 5.3% | 0.25% | 0.06% | 1.33% | 3.57% | 0.6% | 1.2% | 5.32% | 2.44% | 1.97%
COc1c(C(N)=O)cc(-c2ccc(Cl)cc2)cc1-c1ccc(S(N)(=O)=O)cc1 | 1.2% | 3.03% | 4.3% | 0.59% | 1.5% | 0.62% | 3.84% | 1.17% | 5.18% | 1.45% | 4.7% | 1% | 0.99% | 2.35% | 3.92% | 1.11% | 3.56% | 4.74% | 5.66% | 3.83%
CCn1c(-c2nonc2N)nc2cncc(C(=O)NCCNC)c21 | 1.56% | 42.5% | 78.2% | 15.5% | 58.2% | 61.1% | 74.4% | 73.9% | 93.6% | 6.21% | 35.3% | 9.63% | 40% | 8.91% | 39.2% | 21.1% | 61% | 5.32% | 8.53% | 5.41%
OCCCNc1nccc(-c2c(-c3ccc(F)cc3)nn3cc(C(F)(F)F)ccc23)n1 | 2.27% | 5.3% | 1.41% | 0.43% | 2.81% | 3.23% | 5.54% | 3.94% | 0.31% | 2.28% | 1.12% | 0.77% | 4.1% | 0.12% | 0.91% | 1.5% | 7.52% | 1.85% | 14.1% | 2.01%
